The campaign covered roughly 360,000 compounds. About 750 (0.21%) were called active. Another 2% or so got no clear call; they are omitted. Calls follow the shape of the dose curve; as a rule, active = well fitted falling curve with a large enough effect; inconclusive = small, poorly fitted or top-dose-only effect; inactive = no such curve, though single readings can be large or run the other way. What follows is part of a selection rich in actives, with near analogues and random picks from the rest. A call without a number means that no potency is given here.
Experiment: qHTS Assay for Inhibitors of the HIV-1 protein Vpr; also: nearly all actives have a fitted effect of over 50% in size
Conditions: S. pombe RE007 Vpr strain, BacTiter-Glo ATP luminescence, 24 h; series mostly up to 92.2 µM
Excerpt: Human immunodeficiency virus type 1 (HIV-1), the causative agent of AIDS, contains a protein called viral protein R (Vpr) that plays an important role in the viral life cycle and the pathogenesis of HIV-1.
These Vpr specific activities include cytoplasmic-nuclear shuttling, induction of cell cycle G2 arrest and cell killing. The cytoplasmic-nuclear shuttling is believed to participate in nuclear transport of the proviral integration complex (PIC). The cell cycle G2 arrest induced by Vpr is thought to suppress human immune functions by preventing T cell clonal expansion and to provide an optimized cellular environment for maximal levels of viral replication. In addition, Vpr induces apoptosis, which may contribute to the depletion of CD4 T cells in HIV-infected patients. Since the Vpr-specific activities have been linked to such clinical manifestation of AIDS as activation of viral replication, suppression of host immune responses and depletion of CD4+ T-lymphocytes, identification of new molecular probes that can inhibit the Vpr activities could potentially provide a new approach to reduce Vpr-mediated detrimental effects in HIV-infected patients, and thus prolong patient's lives. Currently, there are no anti-Vpr drugs.
A fission yeast (Schizosaccharomyces pombe) model system for the Vpr studies has been developed which measures HIV-1 Vpr-induced cell death. This assay will be used for to screen the NIH Molecular Libraries Small Molecule Repository (MLSMR) identify small molecule HIV-1 Vpr inhibitors.
NIH Chemical Genomics Center [NCGC]
NIH Molecular Libraries Probe Centers Network [MLPCN]
Assay Submitter (PI): Richard Zhao, University of Maryland
The fission yeast RE007 strain was used, which carries a single integrated copy of HIV-1 vpr gene in the yeast chromosome. The starting culture was frozen stock 100ul of yeast RE007 in 150ml of *PMG+AL medium, Incubation in 30 degree plus 99% humidity for 18 hours. Next day dispensed 2.5ul of PMG+AL medium in each well to 1536 well white solid plate, then 23nL compound were delivered to each well using a pin tool. Check OD for overnight culture and add cell density at 0.01 for each well, incubation in 30 degree plus 99% humidity for 24 hours. After add 5 ul of *BacTiter/Glo detect reagent to each well at room temperature for 5 minutes then to red out results with Viewlux CCD camera.
Potency is read from the fitted curve at half-maximal effect.

| Compound | Potency |
| --- | --- |
| COC1=CC(=O)OC(c2ccc(OC)cc2)C1 (stereo not drawn) | inactive |
| CC(C)(C)C(=O)Nc1ccc(C(=O)N/N=C/c2ccccc2OC(=O)c2ccc(Cl)cc2Cl)cc1 | inactive |
| COc1cc(/C=N/NC(=O)Nc2ccccc2)ccc1OCCOc1ccccc1C | inactive |
| COC(=O)C1CCN(C(=O)COC(=O)c2cc(S(=O)(=O)N3CCOCC3)ccc2C)CC1 | inactive |
| O=C1COc2ccc(C(=O)COC(=O)CCOc3ccccc3)cc2N1 | inactive |
| CCOc1ccc(-c2ccc(SCC(=O)N3CCOCC3)nn2)cc1 | inactive |
| Cc1ccc(S(=O)(=O)NCC(=O)N(CC(=O)NC(C)(C)C)Cc2cccs2)cc1 | inactive |
| CCC(C)c1ccccc1N1CC(C(=O)N2CCN(S(=O)(=O)c3ccc(F)cc3)CC2)CC1=O (stereo not drawn) | inactive |
| COc1ccccc1C(=O)NCc1nnc(SC(C)C(=O)Nc2nccs2)n1C (stereo not drawn) | inactive |
| C=CS(=O)c1sc(Cl)c(N2CCOCC2)c1[N+](=O)[O-] (stereo not drawn) | 12.6 µM (active) |
| Cc1cc(C)c2c(n1)sc1c(=O)n(-c3ccccc3)c(=O)[nH]c12 | inactive |
| O=C(CC1OC(=O)c2ccccc21)NC1CCCCC1 (stereo not drawn) | inactive |
| COc1ccc(CN2C(=O)C(CC(=O)NCc3cccc4ccccc34)CC(C(=O)N3CCOCC3)=C2C)cc1 (stereo not drawn) | inactive |
| COc1ccc(N=Nc2c(-c3ccc(OC)cc3)[nH]oc2=O)cc1 | inactive |
| COc1ccc(N2C(=O)CC(N3CCC(C(N)=O)CC3)C2=O)cc1 (stereo not drawn) | 25.1 µM (active) |
| Cc1cccc(N2CCN(Cc3nc(C4CC4)no3)CC2)n1 | inactive |
| O=C(CP(=O)(c1ccccc1)c1ccccc1)N1CCOCC1 | inactive |
| CCc1ccc2oc(-c3ccc(N)cc3)nc2c1 | 11.2 µM (active) |
| CC1CCN(C(NC(=O)c2ccco2)C(=O)c2ccccc2)CC1 (stereo not drawn) | inactive |
| NNC(=O)C1CCCn2c1nc1sc3c(c1c2=O)CCCC3 (stereo not drawn) | inactive |
| CN(C)C(CNC(=O)c1cc(Br)c(Br)s1)c1ccco1 (stereo not drawn) | inactive |
| Cc1cc(C)cc(NC(=O)Cn2cnc3c(nnn3Cc3ccc(F)cc3)c2=O)c1 | inactive |
| O=C(Nc1ccc(S(=O)(=O)N2CCc3ccccc3C2)cc1)c1ccccc1 | inactive |
| COc1ccc(-c2cc(C3CCN(c4ncccc4[N+](=O)[O-])CC3)[nH]n2)cc1 | inactive |
| COc1ccc(C(C)NC(=O)C2CCCC2)cc1 (stereo not drawn) | inactive |

| Compound | Potency |
| --- | --- |
| Cc1nn(CC(=O)N2CCCCC2)c(=O)c2nn(-c3ccccc3)c(C)c12 | inactive |
| COc1ccc(CCN2C(=O)CC(N3CCC(C(N)=O)CC3)C2=O)cc1OC (stereo not drawn) | inactive |
| CCCOc1ccc(NC(=O)CC2C(=O)N(C)C(=S)N2Cc2ccc3c(c2)OCO3)cc1 (stereo not drawn) | inactive |
| CCc1nc2c(OCCOc3ccccc3)cccn2c1N(C=O)Cc1ccc(OC)cc1 | inactive |
| COP1(=O)C[C@@H](O)[C@@H](O)[C@@H](COCc2ccccc2)O1 (stereo partly drawn) | inactive |
| CN(C)NC(=O)C(NC(=O)c1ccc(N)cc1)C12CC3CC(CC(C3)C1)C2 (stereo not drawn) | inactive |
| CCOc1ccc(C(=O)CCC(=O)NC2=NCCS2)cc1 | inactive |
| CCOc1ncccc1C(=O)Nc1ccc2c(c1)OCCO2 | inactive |
| CC1(C)Cc2c(sc(NC(=O)C(=O)N3CCOCC3)c2C#N)CO1 | inactive |
| O=C(OCC(O)C(O)COC(=O)c1ccccc1)c1ccccc1 (stereo not drawn) | inactive |
| CCOc1ccc2[nH]c3nc(SCC(=O)NC4CCCC4)nnc3c2c1 | inactive |
| CC(C)C(c1nnnn1C1CCCCC1)N1CCN(C(=O)c2ccco2)CC1 (stereo not drawn) | inactive |
| O=C(Nc1nnc(C2COc3ccccc3O2)o1)c1ccc(F)cc1 (stereo not drawn) | inactive |
| CCCNC(=O)c1ccccc1NC(=O)CSCc1ccc(OC)cc1 | inactive |
| O=C1CSC(=S)N1/N=C/c1ccc(O)c([N+](=O)[O-])c1 | 28.2 µM (active) |
| NC1=C([N+](=O)[O-])C(c2ccccc2)C2=C(CCCC2=O)O1 (stereo not drawn) | inactive |
| Cc1ccc(C)c(-n2cc(CN3CCN(C(=O)c4ncn[nH]4)CC3)c(-c3ccccc3)n2)c1 | inactive |
| CCn1ncc(C2=NOC(C(=O)N3CCN(c4ccccc4)CC3)C2)c1C (stereo not drawn) | inactive |
| CC1=C(C(=O)Nc2ccccc2)S(=O)(=O)CCO1 | inactive |
| COc1cccc(C(=O)N/N=C(\C)c2cccc(NC(=O)c3ccc(F)cc3)c2)c1OC | inactive |
| COc1cccc(C(C(=O)NC2CCCC2)N(C(=O)c2ccco2)c2cccc(C(C)=O)c2)c1OC (stereo not drawn) | inactive |
| NNc1cccc(C=Cc2ccccc2)cc1=O | 28.2 µM (active) |
| Cc1ccc(OCCCCc2c(C)n[nH]c2C)cc1 | inactive |
| CC1(C(=O)Nc2ccc3c(c2)OCCO3)CSCC(=O)N1CCOc1ccccc1 (stereo not drawn) | inactive |
| C[C@H](CO)N1C[C@H](C)[C@@H](CN(C)Cc2ccc3c(c2)OCO3)OCc2cnnn2CCCC1=O | inactive |

| Compound | Potency |
| --- | --- |
| COc1ccc(CCN(C)C(=O)C23CC4CC(CC(Cl)(C4)C2)C3)cc1OC | inactive |
| O=[N+]([O-])c1ccc(C=Nc2ccc(Cl)cc2Cl)s1 | 3.16 µM (active) |
| O=C(CCN1CCc2ccccc2C(O)(c2ccccc2)C1)c1ccc2c(c1)OCCO2 (stereo not drawn) | 5.62 µM (active) |
| COc1cccc2c1CCC(NC(C)=O)C2=O (stereo not drawn) | inactive |
| Fc1ccccc1N=C1Nc2cccc3cccc1c23 | 25.1 µM (active) |
| CCOC(=O)c1ccc(-n2c(C)nc3c(cnn3-c3ccccc3C)c2=O)cc1 | inactive |
| Cc1ccccc1-n1nc(C)c2c1N=C1C(Cl)=CC(Cl)=CN1C2c1ccc(C(=O)O)cc1 (stereo not drawn) | inactive |
| Cc1nn(C)c(C)c1S(=O)(=O)N1CCc2ccccc21 | inactive |
| O=C(O)c1ccc(N=NN2CCOCC2)cc1 | inactive |
| CSCCC(NS(=O)(=O)c1ccc2c(c1)oc(=O)n2C)C(=O)NC1CCCc2ccccc21 (stereo not drawn) | inactive |
| S=C(Cc1ccc(Cl)cc1)N1CCOCC1 | inactive |
| O=C(Nc1cccc2ccccc12)c1onc2c1CCCC2 | 14.1 µM (active) |
| O=C(NC1CCCC1)C(c1c(F)cccc1Cl)N(C(=O)c1csnn1)C1CC1 (stereo not drawn) | inactive |
| O=C(Cn1cc(C(F)(F)F)ccc1=O)Nc1ccc2c(c1)OCCO2 | inactive |
| Cc1cccc(C(=O)OCC(=O)NCC(C)C)c1O | inactive |
| Cc1nn(CCCC(=O)NCc2ccccc2Cl)c(=O)c2nccn12 | inactive |
| CC(C)CC1(C(=O)NCc2ccccn2)C=CCN1C(=O)c1ccccc1 (stereo not drawn) | inactive |
| O=C(O)CCCn1cc(NC(=O)COc2cccc(Cl)c2)cn1 | inactive |
| Cc1ccc(S(=O)(=O)N(CC(O)CN2C(=O)NC(C)(C)C2=O)c2cccc([N+](=O)[O-])c2)cc1 (stereo not drawn) | inactive |
| CC1CCCC(C)N1C(=O)CN1CCN(c2nc(-c3ccc(F)cc3)cs2)CC1 (stereo not drawn) | inactive |
| C=CCOc1ccc(/C=C/C(=O)OCC(=O)NC2CCCCCC2)cc1 | inactive |
| O=C(NCC1CCCCC1)c1cc(S(=O)(=O)N2CCCCC2)ccc1N1CCOCC1 | inactive |
| CCOc1ccc(CCNC(=O)CSc2cc(=O)n(C)c3ccc(Cl)cc23)cc1OCC | inactive |
